Reference: PubChem BioAssay AID1159580 (chemical genetic matrix, 2015)
The whole screen tested about 5,500 compounds, of which about 2,000 (36%) were called active. Roughly 18% stayed inconclusive and do not appear here. No stated cut-off is given here; in the data, active means normalized growth mostly below about 0.91 (no sharp cut-off); inconclusive means no clear call, values can overlap the other calls; inactive means mostly above about 0.92. The list shows a part of the results.

Experiment: chemical genetic growth profiling, strain panel (AID 1159580);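 further: tested at 20 µM; growth read once vehicle control cultures reached saturation at 30 °C; 1 = growth at the plate median or of vehicle wells; lower values mean less growth of the strain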
Conditions: S. cerevisiae deletion strains, growth OD

Measured: normalized growth

COC(=O)CSCCc1nc(-c2ccc([N+](=O)[O-])cc2)cs1
inactive: locus YAL013W, strain DEP1, active compounds read low 1 | locus YBR229C, strain ROT2, active compounds read low 0.972 | locus YCL061C, strain MRC1, active compounds read low 0.97 | locus YDL101C, strain DUN1, active compounds read low 0.967 | locus YDL134C, strain PPH21, active compounds read low 0.976 | locus YDR150W, strain NUM1, active compounds read low 0.991 | locus YEL061C, strain CIN8, active compounds read low 0.986 | locus YGR078C, strain PAC10, active compounds read low 0.978 | locus YGR229C, strain SMI1, active compounds read low 0.965 | locus YHR087W, strain rtc3, active compounds read low 0.987 | locus YJR043C, strain POL32, active compounds read low 0.971 | locus YJR075W, strain HOC1, active compounds read low 0.946 | locus YLR039C, strain RIC1, active compounds read low 0.919 | locus YLR058C, strain SHM2 (second series), active compounds read low 0.964 | locus YLR262C, strain YPT6, active compounds read low 0.915 | locus YML094W, strain GIM5, active compounds read low 0.994 | locus YMR219W, strain ESC1, active compounds read low 0.975 | locus YMR263W, strain SAP30, active compounds read low 0.968 | locus YNL153C, strain GIM3, active compounds read low 1.01 | locus YNL298W, strain CLA4 (second series), active compounds read low 0.927 | locus YNL322C, strain KRE1, active compounds read low 0.965 | locus YNR030W, strain Alg12, active compounds read low 0.969 | locus YPL055C, strain LGE1, active compounds read low 0.971 | locus YPL241C, strain CIN2, active compounds read low 0.911 | locus YPR135W, strain CTF4, active compounds read low 0.894
active: locus YHR030C, strain SLT2, active compounds read low 0.683 | locus YLR085C, strain ARP6, active compounds read low 0.717
